In PubChem BioAssay:
Active and inactive are the calls of the source. Unless noted, no rule for the calls is given here.

Columns and labels:
[1] = compound effects on lung adenocarcinoma cell viability – A549, calcein-AM fluorescence, 48 h, basal, profiling panel (AID 1162); details: higher = more signal; also: test concentration not given here
[2] = compound effects on differentiated 3T3-L1 adipocyte viability – cell-based, 3T3-L1 adipocytes, calcein-AM fluorescence, 48 h, basal, profiling panel (AID 1163); details: 3T3-L1 adipocytes viability, higher = more signal; also: test concentration not given here
[3] = compound effects on hepatocellular carcinoma cell viability – HepG2, calcein-AM fluorescence, 48 h, basal, profiling panel (AID 1164); details: higher = more signal; also: test concentration not given here
[4] = compound effects on multiple myeloma cell viability – MM1S, calcein-AM fluorescence, 48 h, basal, profiling panel (AID 1165); details: higher = more signal;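 also: viability of MM1S multiple myeloma cells under basal unstimulated conditions; test concentration not given here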
[5] = calcein-AM signal in unstimulated myeloma cells – cell-based, calcein-AM fluorescence, 48 h, PK04 Diversity Set, profiling panel (AID 1166); details: RPMI8226 myeloma viability, higher = more signal;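 also: cells grown under basal conditions without added stimulus; test concentration not given here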
[6] = JC-1 mitochondrial signal, unstimulated HepG2 cells – cell-based, JC-1 fluorescence, 24 h, 100 nL compound, profiling panel (AID 1167); details: HepG2 mitochondrial potential, higher = more signal; also: test concentration not given here
[7] = JC-1 mitochondrial signal, unstimulated adipocytes – cell-based, JC-1 fluorescence, 3T3-L1 adipocytes, 24 h, 100 nL compound, profiling panel (AID 1168); details: JC-1 mitochondrial fluorescence, higher = more signal, called active from +8 up or from −8 down; also: test concentration not given here
[8] = JC-1 mitochondrial signal, unstimulated myeloma cells – cell-based, JC-1 fluorescence, RPMI8226, 24 h, 100 nL compound, profiling panel (AID 1169); details: JC-1 mitochondrial potential fluorescence, higher = more signal; also: test concentration not given here
[9] = JC-1 mitochondrial signal, unstimulated MM1S myeloma – cell-based, JC-1 fluorescence, 24 h, 100 nL compound, profiling panel (AID 1170); details: MM1S mitochondrial potential, higher = more signal; also: test concentration not given here
[10] = resazurin metabolic signal in A549 cells – cell-based, resazurin fluorescence, 24 h, PK04 Diversity Set, profiling panel (AID 1171); details: A549 viability, higher = more signal, called active from +8 up or from −8 down; also: test concentration not given here
[11] = resazurin metabolic signal in HepG2 cells – cell-based, resazurin fluorescence, 24 h, PK04 Diversity Set, profiling panel (AID 1172); details: HepG2 viability, higher = more signal; also: test concentration not given here
[12] = budding yeast growth changes without added modifier – OD600, strain BY4716, 24 h, basal condition, primary screen (AID 1173); details: S. cerevisiae BY4716 growth, OD600, 24 h; higher = more signal, called active from +8 up or from −8 down
[13] = viability profiling in MM1S myeloma cells – cell-based, resazurin fluorescence, basal, 24 h, PK04 Diversity Set, profiling panel (AID 1174); details: higher = more signal, called active from +8 up or from −8 down; also: test concentration not given here
[14] = target: Dihydroorotate dehydrogenase (quinone), mitochondrial (Plasmodium falciparum (isolate 3D7)) (UniProt Q08210); test: inhibition of P. falciparum DHODH – biochemical, C-terminal His tag, absorbance 600 nm, primary screen (AID 1175); details: PfDHODH enzyme, DCIP absorbance 600 nm; higher = more signal, called active from +8 up or from −8 down;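 also: recombinant parasite enzyme with a five histidine tag at its C terminus; test concentration not given here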
Dihydroorotate dehydrogenase (quinone), mitochondrial (Plasmodium falciparum (isolate 3D7)), sequence (Q08210 whole entry, looked up): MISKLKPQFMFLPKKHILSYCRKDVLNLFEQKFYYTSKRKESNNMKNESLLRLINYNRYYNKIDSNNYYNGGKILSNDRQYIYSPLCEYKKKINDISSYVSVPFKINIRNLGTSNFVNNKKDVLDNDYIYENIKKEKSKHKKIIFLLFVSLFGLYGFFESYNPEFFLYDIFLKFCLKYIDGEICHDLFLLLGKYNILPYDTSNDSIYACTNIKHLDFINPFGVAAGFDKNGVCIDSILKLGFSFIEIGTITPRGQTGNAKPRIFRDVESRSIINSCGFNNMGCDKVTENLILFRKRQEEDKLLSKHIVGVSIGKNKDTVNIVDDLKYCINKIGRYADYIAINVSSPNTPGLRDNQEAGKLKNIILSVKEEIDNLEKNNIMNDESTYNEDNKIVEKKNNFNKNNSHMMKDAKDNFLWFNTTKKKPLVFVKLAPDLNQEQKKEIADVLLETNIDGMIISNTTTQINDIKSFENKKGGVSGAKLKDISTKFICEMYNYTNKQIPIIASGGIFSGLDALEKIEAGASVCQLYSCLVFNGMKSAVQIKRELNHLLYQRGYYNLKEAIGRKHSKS

[15] = inhibition of PAO1 biofilm formation – strain PAO1, LB-PBS medium, absorbance 600 nm, primary screen (AID 1176); also: test concentration not given here; details: P. aeruginosa PAO1 growth/biofilm, A600, 12 h; higher = more signal
[16] = growth modulation of vineyard yeast isolate – strain RM11-1a, OD600, basal, 24 h, primary screen (AID 1177);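 also: cultures grown under basal conditions with no added stressor; test concentration not given here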; details: S. cerevisiae RM11-1a growth, OD600, 24 h; higher = more signal, called active from +8 up or from −8 down
[17] = growth of efflux-deficient E. coli DRC39 – strain DRC39, OD650, 24 h, E. coli filamentation inducers, primary screen (AID 1178);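 also: growth measured as culture turbidity by optical density at 650 nm; test concentration not given here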; details: E. coli DRC39 acrAB, higher = more signal, called active from +8 up or from −8 down
[18] = growth of efflux-deficient E. coli DRC39 – strain DRC39, OD650, 48 h, E. coli filamentation inducers, primary screen (AID 1179);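 also: screen aims at cell division blockers that make cells filament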; details: E. coli DRC39 delta-acrAB growth, higher = more signal, called active from +8 up or from −8 down
[19] = viability profiling in RPMI8226 myeloma cells – cell-based, resazurin fluorescence, basal, 24 h, PK04 Diversity Set, profiling panel (AID 1180); details: higher = more signal;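 also: RPMI8826 multiple myeloma cell line at 5000 cells per well; test concentration not given here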
[20] = target: E3 ubiquitin-protein ligase XIAP (Homo sapiens) (UniProt P98170); test: small molecules binding XIAP protein – biophysical, small-molecule microarray, fluorescence 635 nm, primary screen (AID 1181); details: higher = more signal;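 also: score merges 667 nm emission and signal to noise over triplicate slides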
E3 ubiquitin-protein ligase XIAP (Homo sapiens), sequence (P98170 whole entry, looked up): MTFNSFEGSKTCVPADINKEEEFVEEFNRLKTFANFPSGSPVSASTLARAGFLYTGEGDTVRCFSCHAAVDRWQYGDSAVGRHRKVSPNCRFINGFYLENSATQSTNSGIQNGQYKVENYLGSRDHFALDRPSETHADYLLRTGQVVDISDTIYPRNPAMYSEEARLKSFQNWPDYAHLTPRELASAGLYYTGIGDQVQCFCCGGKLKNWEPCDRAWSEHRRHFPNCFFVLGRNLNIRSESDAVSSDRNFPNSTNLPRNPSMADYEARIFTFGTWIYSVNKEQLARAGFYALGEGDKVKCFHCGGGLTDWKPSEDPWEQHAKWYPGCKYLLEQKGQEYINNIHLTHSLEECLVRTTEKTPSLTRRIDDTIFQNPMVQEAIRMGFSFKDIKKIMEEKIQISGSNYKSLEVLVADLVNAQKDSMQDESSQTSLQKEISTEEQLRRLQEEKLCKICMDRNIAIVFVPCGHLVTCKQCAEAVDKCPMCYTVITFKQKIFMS

Compound | z-score [1] | z-score [2] | z-score [3] | z-score [4] | z-score [5] | z-score [6] | z-score [7] | z-score [8] | z-score [9] | z-score [10] | z-score [11] | z-score [12] | z-score [13] | composite z-score [14] | z-score [15] | z-score [16] | z-score [17] | z-score [18] | z-score [19] | composite z-score [20]
CCN1C(=O)[C@H]2[C@H]3[C@H](O)[C@H](O)CC(=NO[C@H](C)c4cn([C@H](CO)Cc5ccccc5)nn4)[C@@H]3CC[C@H]2C1=O | 1.01 | -0.922 | 0.211 | -0.824 | 0.065 | -0.471 | -1.16 (inactive) | 0.271 | -0.343 | -1.13 (inactive) | -0.948 | 0.0722 (inactive) | -1.37 (inactive) | -0.613 (inactive) | 0.359 (inactive) | -0.141 (inactive) | 1.44 (inactive) | 0.829 (inactive) | -1.46 | 0.0178
C[C@@H]1C=CCC(=O)OC[C@H](C)C(=O)N[C@@H](Cc2ccccc2)C(=O)OC1 | -0.88 | 2.49 | 0.499 | -0.295 | -0.371 | 0.662 | 0.55 (inactive) | 0.803 | 0.382 | 0.168 (inactive) | -0.42 | -1.13 (inactive) | 0.489 (inactive) | -2.99 (inactive) | -0.355 (inactive) | -0.868 (inactive) | 0.0826 (inactive) | -0.0419 (inactive) | 0.394 | -0.0669
CO[C@@H](C(C)C)[C@@H](C)C1OC(=O)CC1O (stereo not given in full) | -0.729 | -0.121 | -0.349 | 0.534 | -0.908 | -0.518 | -0.419 (inactive) | -0.147 | -0.0891 | -0.196 (inactive) | -0.544 | -0.139 (inactive) | -0.766 (inactive) | -0.531 (inactive) | -0.139 (inactive) | -0.622 (inactive) | 0.284 (inactive) | 0.468 (inactive) | -1.17 | -0.0391
COC(=O)[C@H](C)NC(=O)CCC1CC(OC(=O)NCc2cccc3ccccc23)CC2(CCCC(COC(=O)NCCCN3CCCC3=O)O2)O1 (stereo not given in full) | 0.278 | -0.172 | 0.488 | 0.145 | -0.0813 | 0.24 | 0.338 (inactive) | -0.344 | -0.394 | 0.44 (inactive) | 0.607 | -0.0554 (inactive) | 0.478 (inactive) | -0.104 (inactive) | 0.286 (inactive) | 0.0627 (inactive) | 0.992 (inactive) | -1.34 (inactive) | -0.0303 | -0.273
CCOC(=O)NN=C1C[C@@H](O)[C@@H](O)[C@@H]2[C@@H]3C(=O)N(CC)C(=O)[C@@H]3CC[C@H]12 | 0.258 | -0.588 | 0.527 | 0.464 | 0.268 | 0.987 | -0.557 (inactive) | -0.241 | -0.809 | -0.653 (inactive) | -0.635 | 0.467 (inactive) | -2.97 (inactive) | 0.463 (inactive) | 0.0578 (inactive) | 0.355 (inactive) | 0.334 (inactive) | 0.388 (inactive) | -1.04 | 0.0119
COC(=O)[C@H](C)NC(=O)CCC1CC(OC(=O)NCc2ccc3c(c2)OCO3)CC2(CCCC(COC(=O)NCc3ccccc3)O2)O1 (stereo not given in full) | 3.03 | -0.645 | 0.558 | -0.147 | 1.27 | 1.33 | 0.552 (inactive) | 0.195 | -0.882 | 0.409 (inactive) | 1.24 | -0.67 (inactive) | -0.731 (inactive) | -0.504 (inactive) | 0.38 (inactive) | 0.479 (inactive) | 1.03 (inactive) | 0.32 (inactive) | 1.11 | -0.205
COc1ccc(O[C@H]2C=C[C@@H](c3ccccc3)O[C@@H]2COC(=O)NCc2cccc3ccccc23)cc1 | 0.152 | 0.0831 | -0.833 | -1.23 | -0.0376 | 0.194 | -0.351 (inactive) | 0.396 | -0.225 | 0.618 (inactive) | -0.556 | 0.476 (inactive) | -0.079 (inactive) | -0.0459 (inactive) | 0.79 (inactive) | 0.846 (inactive) | -0.424 (inactive) | -0.257 (inactive) | 0.283 | -0.0448
O=C1[C@H]2[C@H]3[C@H](O)[C@H](O)CC(=NO[C@@H]4O[C@H](CO)[C@@H](O)[C@H](O)[C@H]4O)[C@H]3CC[C@H]2C(=O)N1c1ccc(F)cc1F | -0.32 | 0.528 | -0.846 | 0.0224 | -0.3 | 0.419 | -0.35 (inactive) | -0.177 | -0.709 | 1.09 (inactive) | 0.487 | 0.191 (inactive) | -0.141 (inactive) | -1.08 (inactive) | -0.377 (inactive) | -0.638 (inactive) | 0.166 (inactive) | -0.196 (inactive) | 0.371 | 0.394
COC(=O)[C@H](C)NC(=O)CCC1CC(OC(=O)NCc2cccc3ccccc23)CC2(CCCC(COC(=O)NCCC(C)C)O2)O1 (stereo not given in full) | 0.505 | -0.0667 | -1.75 | -3.38 | -3.49 | -0.653 | 0.112 (inactive) | -0.51 | -1.82 | 0.236 (inactive) | 0.817 | -0.274 (inactive) | 0.505 (inactive) | -1.24 (inactive) | -0.0691 (inactive) | -0.186 (inactive) | 0.443 (inactive) | 0.594 (inactive) | 0.452 | -0.191
